According to PubChem BioAssay AID504332 (National Center for Advancing Translational Sciences (NCATS), 2011):
Several values for one entry are separate records, joined by “and”; a condition that tells them apart may be missing. Equal values may be shown once. The campaign covered roughly 350,000 compounds. About 31,000 (8.9%) were called active. Not shown: some 15% with an inconclusive outcome. This is one part of a sample in which actives are shown more often than they occur. Calls come from the whole dose curve; as a rule, active = well fitted inhibition curve with a large enough effect; inconclusive = small, poorly fitted or top-dose-only effect; inactive = no such curve, though single readings can be large or run the other way. More than one record can exist for a structure, and the calls need not agree.

The compounds below were run against Histone-lysine N-methyltransferase EHMT2 (Homo sapiens) (UniProt Q96KQ7) (assay: qHTS Assay for Inhibitors of Histone Lysine Methyltransferase G9a). Details: G9a H3K9 monomethylation, AlphaScreen, 2 h; series mostly up to 59 µM; activity, negative = inhibition: at the top concentration.
Histone-lysine N-methyltransferase EHMT2 (Homo sapiens), sequence (Q96KQ7 913-1193 limits assumed): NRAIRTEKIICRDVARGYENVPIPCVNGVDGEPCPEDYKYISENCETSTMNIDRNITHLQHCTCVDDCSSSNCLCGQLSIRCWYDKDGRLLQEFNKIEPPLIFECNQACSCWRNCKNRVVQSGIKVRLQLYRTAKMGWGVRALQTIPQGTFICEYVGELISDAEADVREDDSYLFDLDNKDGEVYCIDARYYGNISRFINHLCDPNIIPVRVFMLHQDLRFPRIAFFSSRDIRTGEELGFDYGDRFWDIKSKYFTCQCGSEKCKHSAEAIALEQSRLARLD
Procedure, shortened: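 Compounds were preincubated with 20 nM G9a for 15 min, after which biotinylated H3K9 peptide (500 nM) and SAM (20 uM) started a 2 h room-temperature reaction. Monomethylated product was quantified by antibody-based AlphaScreen chemiluminescence.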
% is set by controls: 0 for no effect and ±100 for the full control effect; potency is the fitted concentration of half-maximal effect.
Note: nearly all actives have a fitted effect of over 75% in size.

Row | SMILES | activity, negative = inhibition | Potency
1 | CCC1(c2ccccc2)NC(=O)N(CC(=O)c2ccc3c(c2)OCO3)C1=O (stereo not drawn) | -7.32% [at 102 µM] (inactive) | –
2 | COc1cccc(CCNC(=O)COc2cccc3c2OC(C)(C)C3)c1 | 0.938% [at 102 µM] (inactive) | –
3 | C[n+]1ccccc1C1CCCC/C1=N\Nc1ccc([N+](=O)[O-])cc1[N+](=O)[O-] (stereo not drawn) | – | 2 µM (active)
4 | O=C(Nc1ccccc1Cl)N1CCC(CN2CCCC2)CC1 | 2.03% (inactive) | –
5 | COCc1cc(C(C)=O)ccc1OC | -11.9% [at 12.7 µM] (inactive) | –
6 | Cc1nc(C)c(C(=O)Nc2ccc(C)c(F)c2)o1 | 20.5% [at 12.7 µM] (inactive) | –
7 | CCc1ccccc1OCC(=O)Nc1ccc(C)c(S(=O)(=O)N2CCCCCC2)c1 | 18.3% [at 12.7 µM] (inactive) | –
8 | Cn1cnc([N+](=O)[O-])c1Nc1ccccc1O | – | 25.1 µM (active)
9 | COc1ccc(OC)c(NC(=O)C2CCCN(S(=O)(=O)c3ccc4c(c3)CCCC(=O)N4)C2)c1 (stereo not drawn) | -27.3% (inactive) | –
10 | COc1ccc(Nc2ncc(C(=O)Nc3cc(C)ccc3OC)c3ccccc23)cc1 | -0.322% (inactive) | –
11 | CC1CCCC(NC(=O)CSc2nccn2C)C1C (stereo not drawn) | – | 15.8 µM (active)
12 | O=S(=O)(c1ccccc1)c1nc(Cc2ccccc2)oc1N1CCOCC1 | – | 7.08 µM (active)
13 | C[C@H]1[C@H]2c3nc4ccccc4n3C[C@H]1ON2C1CCCCC1 | 20.1% [at 102 µM] (inactive) | –
14 | CCOC(=O)C(Cc1ccc(N)cc1)N1C(=O)c2ccccc2C1=O (stereo not drawn) | – | 50.1 µM (active)
15 | COc1ccc(S(=O)(=O)Nc2ccc(O)c(Sc3nc4ccccc4s3)c2)cc1 | – | 4.47 µM (active)
16 | O=c1onc(-c2cccs2)n1Cc1ccccc1 | 1.14% [at 12.7 µM] (inactive) | –
17 | Cc1ccc(CN(C(=O)c2ccccc2[N+](=O)[O-])c2ccccn2)cc1 | -8.14% (inactive) | –
18 | O=c1[nH]c2cc(Br)ccc2n2cccc12 | 4.26% (inactive) | –
19 | CCCCn1c(CNC(=O)C23CC4CC(CC(C4)C2)C3)nnc1SCC(=O)Nc1ccc(C)cc1 | -10.5% (inactive) | –
20 | CCOC(=O)C1CCN(S(=O)(=O)c2ccc3c(c2)N(C)C(=O)CC(=O)N3C)CC1 | – | inactive and 79.4 µM (active)
21 | COc1cccc(CNC(=O)C(NS(=O)(=O)c2ccc3nc(C)sc3c2)C(C)C)c1 (stereo not drawn) | 5.41% (inactive) | –
22 | O=C(O)c1ccccc1CSc1nc2ccccc2s1 | – | 10 µM (active)
23 | CCN(CC)S(=O)(=O)c1ccc(NC(=O)c2cnc(C)cn2)cc1 | 0.345% [at 0.501 µM] (inactive) | –
24 | Cc1ccc(SCC(=O)Nc2ccc3oc(-c4ccccc4C)nc3c2)cc1 | 9.03% (inactive) | –

Row | SMILES | activity, negative = inhibition | Potency
25 | CCN(CC)CCn1c2c(c(SCC(=O)Nc3nc4ccccc4s3)nc1=O)CCCC2 | 5.88% [at 0.501 µM] (inactive) | –
26 | CCN1CCN(CCCNC(=O)c2cnn(-c3ccc(C)cc3C)c2C2CCN(C(=O)OC(C)(C)C)CC2)CC1 | 8.42% (inactive) | –
27 | COc1ccc(S(=O)(=O)Nc2c(C)n(C)n(-c3ccccc3)c2=O)cc1 | -5.42% (inactive) | –
28 | CCn1nc(C(=O)OCC(=O)N2c3ccccc3CC2C)c2ccccc2c1=O (stereo not drawn) | -3.26% [at 102 µM] (inactive) | –
29 | CCc1ccc(NC(=O)CCNS(=O)(=O)c2cccs2)cc1 | 23.6% [at 102 µM] (inactive) | –
30 | O=C(Cc1ccc(Cl)cc1)NCC(c1cccs1)S(=O)(=O)c1ccc(Cl)cc1 (stereo not drawn) | 27.5% (inactive) | –
31 | CCOc1cc(C2C(C(=O)c3ccco3)=C(O)C(=O)N2Cc2ccccc2)ccc1O (stereo not drawn) | – | 44.7 µM (active)
32 | COc1ccc2c(c1)C=C(C(=O)NCc1cc(Br)ccc1OC)CO2 | -5.53% (inactive) | –
33 | CCCOc1ccc(/C(O)=C2/C(=O)C(=O)N(CCN(C)C)C2c2ccc(OC)c(OC)c2)cc1 (stereo not drawn) | – | 10 µM (active)
34 | O=C(Nc1ccc(N2CCN(C(=O)c3ccccc3)CC2)c(Cl)c1)c1cccnc1 | -6.61% (inactive) | –
35 | Cc1ccc(-c2nn(-c3ccccc3)cc2C(=O)NC2CCC(O)CC2)cc1 (stereo not drawn) | 9.53% [at 2.33 µM] (inactive) | –
36 | Cc1c(NC(=O)/C=C/C(=O)O)cccc1[N+](=O)[O-] | – | 39.8 µM (active)
37 | C=CCOc1ccccc1/C=N/NC(=O)Cc1ccccc1 | -1.48% [at 0.501 µM] (inactive) | –
38 | COC(=O)c1ccc(CSc2ccc(S(=O)(=O)N3CCCCC3)cn2)cc1 | -3.87% [at 12.7 µM] (inactive) | –
39 | COc1ccc(C(=O)O/N=C(\N)Cc2ccc(Cl)cc2Cl)cc1OC | 20.9% (inactive) | –
40 | COc1ccc(Cl)cc1NC(=O)C(C)Sc1nc2c(c(=O)[nH]1)CCCC2 (stereo not drawn) | -28.6% (inactive) | –
41 | C=CCOc1ccc(/C=C/C(=O)OCC(=O)NCC2CCCO2)cc1 (stereo not drawn) | 6.35% [at 12.7 µM] (inactive) | –
42 | O=C(NCCS(=O)(=O)c1ccc(Br)cc1)c1ccccc1Cl | 37.8% [at 102 µM] (inactive) | –
43 | CCn1c(CSCc2c(Cl)cccc2Cl)n[nH]c1=S | – | 2.82 µM (active)
44 | CC(=O)c1c(C)[nH]c(C(=O)OCC(=O)Nc2c(C)cccc2C)c1C | -11.6% [at 12.7 µM] (inactive) | –
45 | Cc1ccc(Cl)cc1N(C)C(=O)C1CCCN(c2ncnc3onc(-c4ccc(F)cc4)c23)C1 (stereo not drawn) | -6.61% (inactive) | –
46 | c1ccc(C2=Nc3cccc4cccc(c34)N2)cc1 | – | 8.91 µM (active)
47 | Oc1c(C(c2ccccc2Cl)N2CCOCC2)sc2nc(-c3ccco3)nn12 (stereo not drawn) | -31.5% (inactive) | –
48 | COc1ccccc1-c1cc2nc(C)c(CCC(=O)O)c(C)n2n1 | -5.37% (inactive) | –

Row | SMILES | activity, negative = inhibition | Potency
49 | CC(C)(C)c1cc(CN2CCN(CCC#N)CC2)cc(C(C)(C)C)c1O | – | 17.8 µM (active)
50 | CS(=O)(=O)c1ccc2nc(NC(=O)C3CCCCC3)sc2c1 | 19.9% (inactive) | –
51 | Cc1ccccc1NC(=S)NNC(=O)c1cccc(Br)c1 | -38% [at 102 µM] (inactive) | –
52 | Cc1ccc2c(=O)c(C(=O)c3ccc(Cl)cc3)cn(CC(=O)NC3CCCCC3)c2n1 | 1.24% (inactive) | –
53 | COC(=O)C1=CO[C@@H](O[C@@H]2O[C@H](CO)[C@@H](O)[C@H](O)[C@H]2O)C2C1C[C@H](O)[C@@H]2C (stereo partly drawn) | 1.46% [at 2.33 µM] (inactive) | –
54 | CC(=O)Nc1cccc(/C(C)=N/NC(=O)c2ccccc2Cl)c1 | 39.7% (inactive) | –
55 | CC(=O)CC[C@@H](C)O[C@@H]1OC(C)[C@H](O)CC1O (stereo partly drawn) | 14.8% [at 2.33 µM] (inactive) | –
56 | CC1(C)Cc2c(sc3nc(SCC(=O)NCc4ccccc4)n(-c4ccccc4)c(=O)c23)CS1 | 13.5% [at 102 µM] (inactive) | –
57 | CCc1ccc2nc3sc(C(=O)Nc4nnc(CC)s4)c(N)c3cc2c1 | -8.03% [at 12.7 µM] (inactive) | –
58 | Cc1nn(C)c(C)c1NS(=O)(=O)c1ccc(OC(F)(F)F)cc1 | -1.93% [at 102 µM] (inactive) | –
59 | CCC1=NN2C(=N)/C(=C/c3cc(C)n(-c4ccccc4)c3C)C(=O)N=C2S1 | -24.1% [at 102 µM] (inactive) | –
60 | Cc1cccc2c1-c1sc(C(=O)Nc3ccc(F)cc3F)cc1CO2 | 28.5% (inactive) | –
61 | COC(=O)c1cc(-c2cccs2)nc2ccccc12 | 17% [at 2.33 µM] (inactive) | –
62 | CCN1CCN(c2ccc([N+](=O)[O-])cc2C(=O)c2ccc(Cl)cc2)CC1 | 36.3% [at 0.501 µM] (inactive) | –
63 | CCC1(CC)NC(=O)N(CC(=O)OCC(=O)c2cc(C)c(C)cc2C)C1=O | -8.44% [at 102 µM] (inactive) | –
64 | CCN(CC)C(=O)CSc1nc2cc3c(cc2c(=O)n1CCCC(=O)NCc1ccc2c(c1)OCO2)OCO3 | 0.103% (inactive) | –
65 | CCCOc1ccccc1-c1nc(SCCC(=O)O)n[nH]1 | – | 11.2 µM (active)
66 | CSc1cccc(NC(=O)CN2C(=O)CCc3cc(S(=O)(=O)N4CCCCC4)ccc32)c1 | -38.2% (inactive) | –
67 | CCN1CCN(CCNC(=O)c2ccc3c(c2)NC(=O)/C(=C\c2ccc(OC)c(OC)c2)S3)CC1 | 4.92% [at 0.0925 µM] (inactive) | –
68 | CCOc1ccccc1CNCc1c(C(=O)O)c(C)n(Cc2ccc(C)cc2)c1C | -1.87% (inactive) | –
69 | COc1ccc(NC(=O)CN(C)CC(=O)Nc2cccc(C(F)(F)F)c2)cc1 | 6.72% [at 102 µM] (inactive) | –
70 | CCN(CC)S(=O)(=O)c1cc([N+](=O)[O-])ccc1N=Nc1c(O)n(C)c2ccccc12 | -0.516% (inactive) | –
71 | Fc1ccc(COc2ccc(-c3nnco3)cc2)cc1 | 14.6% [at 102 µM] (inactive) | –
72 | Cc1ccc(S(=O)(=O)N2CCC(N3CCCCCC3)CC2)cc1 | – | 10 µM (active)

Row | SMILES | activity, negative = inhibition | Potency
73 | Cn1c(-c2ccco2)nc2cc3ccccc3cc21 | 8.95% [at 0.0925 µM] (inactive) | –
74 | C=CCn1c(-c2ccccc2OCC)n[nH]c1=S | – | 7.08 µM (active)
75 | O=C1c2ccccc2C(Nc2ccc3c(c2)OCCO3)N1Cc1ccco1 (stereo not drawn) | – | 39.8 µM (active)
76 | CS(=O)(=O)c1ccc2nc(NC(=O)CN3CCCCCC3)sc2c1 | – | 17.8 µM (active)
77 | O=C(CN1CCC(O)(c2cccc(C(F)(F)F)c2)CC1)NCCc1ccccc1 | 13.3% (inactive) | –
78 | CCN(c1ccccc1)S(=O)(=O)c1ccc(OCC(=O)N2CCCC2)cc1 | 12.7% [at 2.33 µM] (inactive) | –
79 | COc1ccccc1CNC(=O)c1ccc(CS(=O)c2ccccc2Cl)o1 (stereo not drawn) | – | inactive
80 | O=C(CCc1nnc(Cc2ccc3c(c2)OCO3)o1)NCCc1ccccc1Cl | 27.8% [at 0.501 µM] (inactive) | –
81 | C=C(C)COc1ccc(-c2ncncc2-c2ccc(OC)cc2)c(O)c1 | -21.2% [at 102 µM] (inactive) | –
82 | COc1ccc(CCNC(=O)COc2ccc3c(c2)OCO3)cc1 | 13.4% [at 2.33 µM] (inactive) | –
83 | Cc1n[nH]c(=O)c2c(NC(=O)COC(=O)c3ncc(Cl)c(Cl)c3Cl)oc(C)c12 | 5.9% [at 0.501 µM] (inactive) | –
84 | CN(C)c1ccc(C(CNC(=O)c2ccc(F)cc2)c2c[nH]c3ccccc23)cc1 (stereo not drawn) | – | 10 µM (active)
85 | CN(Cc1cccs1)C(=O)CN1C(=O)c2ccccc2S1(=O)=O | -6.03% [at 2.33 µM] (inactive) | –
86 | O=S(=O)(c1ccccc1)c1nc(-c2ccccc2)oc1NCCCN1CCOCC1 | 5.12% [at 102 µM] (inactive) | –
87 | COc1ccc(C(=O)C2CCCN(S(=O)(=O)c3cccc(C)c3)C2)c(C)c1 (stereo not drawn) | -2.54% [at 102 µM] (inactive) | –
88 | CN(C(=O)COC(=O)c1nc(Cl)ccc1Cl)C1CCS(=O)(=O)C1 (stereo not drawn) | 11.5% [at 102 µM] (inactive) | –
89 | CCc1ccc(NC(=O)Cn2c(=O)n(CCC(=O)NCc3ccc4c(c3)OCO4)c(=O)c3ccccc32)cc1 | -1.55% (inactive) | –
90 | CCOc1cccc(NC(=O)c2ccc(F)c(S(=O)(=O)N(CC)c3cccc(C)c3)c2)c1 | 16.5% (inactive) | –
91 | CCOc1ccccc1CNC(=O)c1cnc2c(-c3ccc(OCC)c(OCC)c3)c(C)nn2c1C | -3.36% (inactive) | –
92 | CCC(C(=O)Nc1cccc(Cl)c1C)n1nc(-c2ccc(C)cc2)ccc1=O (stereo not drawn) | -3.11% (inactive) | –
93 | CCOC(=O)C(Sc1ncc(C#N)c(N)n1)C(C)C (stereo not drawn) | – | 39.8 µM (active)
